# In PubChem BioAssay AID2156 (Johns Hopkins Ion Channel Center, 2009):
# The whole screen tested about 310,000 compounds, of which about 3,400 (1.1%) were called active. The sample holds actives, similar compounds and a random draw of the others, so the mix is not that of the screen. Unmarked numbers belong to inactive results.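 Rule for the calls: active = fluorescence ratio B-score at most minus 3 library SDs, with starting brightness B-score within 2 library SDs (cut at about -5.5 in these data); inactive = the rest, inconclusive results apart.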 Peptide text beside a SMILES is read from it. * marks the point of attachment. OPac = O=C(CO*)c1ccccc1; Bz = O=C(c1ccccc1)*
# Molecular target: Potassium voltage-gated channel subfamily KQT member 2 (Rattus norvegicus) (UniProt O88943)
# Sequence (O88943 whole entry, looked up): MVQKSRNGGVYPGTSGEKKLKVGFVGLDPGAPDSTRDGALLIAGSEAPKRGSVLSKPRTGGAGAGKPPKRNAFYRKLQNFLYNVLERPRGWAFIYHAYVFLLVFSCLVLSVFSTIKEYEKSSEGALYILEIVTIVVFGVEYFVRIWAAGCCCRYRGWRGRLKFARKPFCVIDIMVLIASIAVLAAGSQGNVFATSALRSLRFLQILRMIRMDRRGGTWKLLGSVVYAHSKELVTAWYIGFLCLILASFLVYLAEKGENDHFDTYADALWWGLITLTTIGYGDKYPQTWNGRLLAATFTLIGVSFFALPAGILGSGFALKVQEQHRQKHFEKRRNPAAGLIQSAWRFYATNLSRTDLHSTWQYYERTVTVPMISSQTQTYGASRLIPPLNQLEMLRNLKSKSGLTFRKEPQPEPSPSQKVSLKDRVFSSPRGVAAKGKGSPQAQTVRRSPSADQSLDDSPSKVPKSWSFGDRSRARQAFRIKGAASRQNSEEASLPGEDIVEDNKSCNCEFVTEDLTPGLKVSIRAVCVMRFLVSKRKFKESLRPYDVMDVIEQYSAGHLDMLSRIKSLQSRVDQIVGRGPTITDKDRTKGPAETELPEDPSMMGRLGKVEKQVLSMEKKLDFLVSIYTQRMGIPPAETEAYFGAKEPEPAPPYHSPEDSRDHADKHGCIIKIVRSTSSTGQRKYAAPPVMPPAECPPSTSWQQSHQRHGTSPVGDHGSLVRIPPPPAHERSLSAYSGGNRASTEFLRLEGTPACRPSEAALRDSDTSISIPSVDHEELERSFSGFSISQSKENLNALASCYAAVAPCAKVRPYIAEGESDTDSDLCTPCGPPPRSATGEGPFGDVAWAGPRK
# Assay: rat KCNQ2 potassium channel inhibitors, primary screen, cell-based, CHO-K1, FluxOR thallium flux, B-score (AID 2156)
# Conditions: 20 min, at 10 µM; stronger effect = lower value
row,Structure (SMILES),B-score
1,CCOc1ccc(S(=O)(=O)Nc2ccc(C(=O)NCCCN3CCCC3=O)cc2)cc1,inactive
2,CCOC(=O)c1sc(=S)n2c1[nH]c(=O)c1ccc(C(=O)OC)cc12,inactive
3,CCOc1ccccc1-c1cc(C(=O)N2CCOCC2)c2ccccc2n1,inactive
4,Cc1cc(Nc2ccc(Br)cc2)nc2ccccc12,inactive
5,O=C(CSc1nc(=O)n2ccccc2n1)Nc1ccc2c(c1)OCCO2,-1.2
6,CC(=O)N1N=C(c2ccccc2)OC1c1cccnc1 (centres undefined),inactive
7,Cn1nccc1C(=O)NC1CCCc2c1cnn2-c1ccccc1F (centres undefined),inactive
8,CC(=O)N(C1=C(Cl)C(=O)c2ccccc2C1=O)c1ccc(C(=O)O)cc1,-10.4 (active)
9,CC(Oc1ccc(F)cc1)C(=O)N1CCN(c2ncccn2)CC1 (centres undefined),inactive
10,O=C(COC(=O)c1ncc(Cl)c(Cl)c1Cl)NCc1cccs1,-2.02
11,COc1ccc2sc(N(CCCN(C)C)C(=O)c3ccc(S(=O)(=O)N(C)C4CCCCC4)cc3)nc2c1,inactive
12,O=C(NCC(=O)N1CCCC(C(F)(F)F)C1)c1ccccc1F (centres undefined),inactive
13,COc1ccc(F)cc1S(=O)(=O)NCC(c1ccc2c(c1)OCO2)N1CCN(C)CC1 (centres undefined),-0.58
14,CC(C)(C)N1CC(c2nc3ccccc3n2Cc2ccc(F)cc2)CC1=O (centres undefined),-5.93 (active)
15,COCCCN(C(=O)CSCc1ccc(C)cc1)c1c(N)n(Cc2ccccc2)c(=O)[nH]c1=O,inactive
16,CC12CCC(C(=O)N3CCN(c4ncccn4)CC3)(c3nc4ccccc4nc31)C2(C)C (centres undefined),-6.6 (active)
17,O=C1c2oc3ccc(Br)cc3c(=O)c2C(c2cccc(F)c2)N1CCO (centres undefined),-4.46
18,CC1C(=O)N2CCCc3cc(S(=O)(=O)NCc4ccc(F)cc4)cc1c32 (centres undefined),inactive
19,CCOC(=O)C1CCN(C(=O)Nc2cccc(OC)c2)CC1,-0.14
20,COc1ccc(CCN(C(=O)COc2ccccc2)c2nc(-c3ccccc3)cs2)cc1OC,-7.67 (active)
21,CCN1CCN(c2c(Cl)cccc2NC(=O)c2ccc(Br)o2)CC1,-6.14 (active)
22,Cc1ccc(CNS(=O)(=O)CCNC(=O)c2ccccc2)cc1,inactive
23,O=C(c1ccccc1Oc1ccccc1)N1CCN(c2ccc(F)cc2)CC1,-3.32
24,COc1ccc(NC(=O)CN(C)C(=O)/C=C/c2cn(Cc3ccccc3)nc2-c2cccnc2)cc1,-0.04

row,Structure (SMILES),B-score
1,COc1ccc(S(=O)(=O)NCCCc2ccccc2)cc1,inactive
2,CN(C)CCn1c2c(c(SCC(=O)Nc3ccccc3C(F)(F)F)nc1=O)CCCC2,-0.04
3,CCC(CC)c1nnc(NC(=O)C2=COCCO2)s1,-0.29
4,CC(=O)Nc1ccc(Nc2c3ccccc3nc3ccccc23)cc1,inactive
5,CCOc1cc(/C=N/NC(=O)c2cccc(S(=O)(=O)N3CCOCC3)c2)ccc1OCC(=O)N(C)C,-0.36
6,CC(C)C(NC(=O)OCc1ccccc1)C(=O)OCC(=O)N1C(C)CCCC1C (centres undefined),-8.16 (active)
7,COc1ccc(CCNC(=S)N2CCN(S(=O)(=O)c3ccc(F)cc3)CC2)cc1,-0.54
8,Cc1ccc(OCC(=O)NC(C)c2ccccc2)cc1C (centres undefined),-1.87
9,C=CCOC(=O)C1=C(C)NC(C)=C(C(=O)OCC=C)C1c1cccs1,-2.85
10,Cn1c2ccccc2c2c(C(=O)N3CCN(c4ccc(F)cc4)CC3)cn(C3CCCC3)c(=O)c21,-5.96 (active)
11,CCOC(=O)c1c(NC(=O)CN2C(=O)NC3(CCC(C)CC3)C2=O)sc(C)c1CC (centres undefined),inactive
12,O=C1OC(c2ccc(Cl)cc2)=N/C1=C\c1cccnc1,-0.06
13,CCOC(=O)C(Cc1ccc(N)cc1)N1C(=O)c2ccccc2C1=O (centres undefined),inactive
14,CCN1CCN(CCNC(=O)c2ccc3c(c2)NC(=O)/C(=C\c2ccc(OC)c(OC)c2)S3)CC1,-0.06
15,Cc1ccc(S(=O)(=O)N2CCC(C(=O)NCCC3=CCCCC3)CC2)cc1C,inactive
16,c1ccc(-c2nnc(SCc3nc4ccccc4[nH]3)o2)cc1,inactive
17,CC1=NNC(=O)C1Cc1c(Cl)cccc1Cl (centres undefined),inactive
18,CCCCn1c(N)c(N(CC(C)C)C(=O)c2cnc(C)cn2)c(=O)[nH]c1=O,inactive
19,CCOc1ccc(N(CC(=O)NCC2CCCO2)S(=O)(=O)c2ccc(C)cc2)cc1 (centres undefined),-0.74
20,O=C(CCCN1C(=O)/C(=C/c2ccco2)SC1=S)Nc1ccccc1,-0.39
21,CN(Cc1ccccc1F)C(=O)C(Cc1ccccc1)NC(=O)c1ccccc1 (centres undefined),-7.91 (active)
22,O=C(CN1CCCCCC1)N1c2ccccc2Sc2ccc(C(F)(F)F)cc21,-3.82
23,COc1ccc(COC(=O)NC(C(=O)O)c2ccccc2)cc1 (centres undefined),inactive
24,COc1cc(C(O)c2nc3ccccc3n2C)cc(OC)c1OC (centres undefined),-0.53

row,Structure (SMILES),B-score
1,Cc1cccc(C(C)C)c1NC(=O)COC(=O)C1CC(=O)N(Cc2ccccc2)C1 (centres undefined),inactive
2,COc1ccc(C(CNC(=O)COc2ccc([N+](=O)[O-])cc2)N2CCCCC2)cc1 (centres undefined),-0.69
3,Cc1cccc(NC(=O)C2CCCN2S(=O)(=O)c2ccc(F)cc2)c1C (centres undefined),-3.21
4,O=C(COc1ccccc1)Nc1ccc(F)cc1,-1.43
5,COc1ccccc1-n1ccnc(SCC(=O)NC2CCCCC2)c1=O,inactive
6,CCc1ccc(OCC(=O)NCC(c2ccc(Cl)cc2)N2CCCCC2)cc1 (centres undefined),-5.91 (active)
7,CC(C)N(C(=O)CSc1nc(COc2ccccc2)nc2ccccc12)C(C)C,-7.53 (active)
8,O=C(c1ccc(Cl)s1)N(Cc1nnc(-c2ccccc2Cl)o1)C1CC1,-0.68
9,Cc1ccc(NC(=O)C2CC(=O)N(c3ccc4c(c3)OCCO4)C2)cc1S(=O)(=O)N1CCCCCC1 (centres undefined),-1.45
10,CCCCCCCNC(=O)C1(CC2CC(c3cccc(Br)c3)=NO2)CCN(C(=O)c2cc(OCC)c(OCC)c(OCC)c2)CC1 (centres undefined),-2.53
11,O=C(NCCCN1CCCC1=O)c1cccc(S(=O)(=O)NCc2ccccc2)c1,-0.85
12,CSCc1cc(N(C)C)nc(SCc2ccc(Cl)cc2Cl)n1,-9.71 (active)
13,Cc1ccc2c(c1)N(C(=O)CCC(=O)NCc1cccnc1)CCO2,-0.11
14,Cc1ccc2nc(SCC(=O)N3CCN(c4ccccc4)CC3)nc(=O)n2c1,-0.18
15,CCn1c(SC(C)C(=O)Nc2ccc(N3CCOCC3)cc2)nnc1-c1ccco1 (centres undefined),inactive
16,O=C(NCC1CCCO1)c1cc2c([nH]c3ccccc32)c(-c2ccc(F)cc2)n1 (centres undefined),-8.97 (active)
17,Cc1cc(OCCCN2CCN(Cc3ccccc3)CC2)ccc1[N+](=O)[O-],inactive
18,CC1CN(C(=O)COC(=O)c2cccc(NS(=O)(=O)c3ccccc3)c2)CC(C)O1 (centres undefined),inactive
19,O=C(c1cc2ccccc2o1)N1CCN(c2cccc(C(F)(F)F)c2)CC1,-0.25
20,Cc1ccc(C(C)C)cc1OCC(=O)Nc1ccccc1N1CCCC1,-8.31 (active)
21,Cc1ccc(Cc2nnc(SCC(=O)Nc3ccc(C)cc3C)[nH]c2=O)cc1,inactive
22,COc1ccc(OC(C)C(=O)NCCc2nc3ccccc3[nH]2)cc1 (centres undefined),inactive
23,COc1ccccc1NC(=O)c1cc(Cl)nc2ccccc12,-4.22
24,O=C(CNC(=O)c1ccccc1)NCC(=O)OCC(=O)c1ccccc1 (Bz-Gly-Gly-OPac),inactive

row,Structure (SMILES),B-score
1,CCOC(=O)C1=C(NC(=S)NC(=O)c2ccccc2)c2ccccc2CC1(C)C,-1.51
2,CCN(CC)S(=O)(=O)c1ccc(N2CCOCC2)c(C(=O)O)c1,inactive
3,CC(C(=O)NCC1CCCCC1)N(C)Cc1cccc(Cl)c1 (centres undefined),-6.94 (active)
4,O=C(OCC(=O)N(CCc1ccccc1)Cc1ccccc1)c1ccccc1[N+](=O)[O-],-6.77 (active)
5,CSc1ccccc1NC(=O)C(C)N1C(=O)c2ccccc2S1(=O)=O (centres undefined),inactive
6,O=C(Nc1ccc(OC(F)(F)F)cc1)c1ccc2c(c1)no[n+]2[O-],inactive
7,COC(=O)[C@H](C)[C@H]1C[C@]1(C)[C@H](NC(=O)OCc1ccccc1)c1ccccc1,-3.52
8,Cc1c(C)n2c(SCC(=O)N3CCCC3)nnc2[nH]c1=O,-0.73
9,CCOC(=O)C1CCN(C(=O)COC(=O)C2CCN(S(=O)(=O)c3ccc4c(c3)OCCO4)CC2)CC1,inactive
10,O=C(c1cncc(Br)c1)N1CCN(c2ccc([N+](=O)[O-])cc2)CC1,-4.15
11,O=C(c1ccccc1)c1ccc(C(=O)N2CCN(c3ccccc3)CC2)cc1,-0.65
12,CC(=O)Nc1ccc(NC(=O)CSc2nnnn2C2CCCCC2)cc1,-0.45
13,O=C(c1cccc(C(=O)N2CCN(c3ccc(F)cc3)CC2)c1)N1CCN(c2ccc(F)cc2)CC1,-6 (active)
14,CCc1nc(SCC(=O)NNC(=O)c2ccc(C)cc2)c2ccccc2n1,-1.77
15,COc1ccc2c(c1)C(=O)Nc1cc(Cl)ccc1N2,inactive
16,Cc1ccc(-c2csc(NC(=O)C3=COCCO3)n2)cc1C,-0.1
17,CCOC(=O)CSc1nc2c(sc(=S)n2CCc2ccccc2)c(=O)n1Cc1ccco1,-5.6 (active)
18,CCN(CC)S(=O)(=O)c1ccc(N2CCOCC2)c(NC(=O)C2CSC3(C)CCC(=O)N23)c1 (centres undefined),inactive
19,Cc1ccc(S(=O)(=O)N(C)C)cc1NC(=O)C1Cc2ccccc2CN1C(=O)c1ccco1 (centres undefined),-0.13
20,COCCN1C(=O)c2oc3c(C)cc(C)cc3c(=O)c2C1c1cccc(O)c1 (centres undefined),-6.4 (active)
21,CC1(c2cccc([N+](=O)[O-])c2)CC(C)(C)N(C(=O)c2ccccc2)c2ccccc21 (centres undefined),-7.53 (active)
22,COc1cccc(N2CC(C(=O)NCc3n[nH]c(=O)c4ccccc34)CC2=O)c1 (centres undefined),inactive
